Assay results as given in the OligoGym collection.

Each sequence was assayed against SHROOM4 (assay: pooled miR-30 sensor sort-seq; sequence = guide strand). Conditions: shRNA.
Also: reference of the scale not given here.

Sequence | sensor-assay potency score (higher = more potent)
TTGAAGAGCTTGTCTCTGGGGC | 0.543
TTCATCTTGACAAAGTGCTGGT | 0.618
TTATTCGTCCCTCTAAGCCTGT | -0.267
TATCAGTACCAACTTCTCCTGG | -0.376
TTTCTGAACTGAAATACTGGGG | -0.0667
TTGAAGAACAGTCCGTGGCTTG | -0.301
TTTGCTTGCAAAACATTCTGAG | 0.464
TAGAGCTCCTTGAACACTGCAG | 0.417
TAGTGGTTGAAGAACAGTCCGT | -0.287
TAGCTTGACAAGTCCAGTGCTG | -0.0975
TTGCTTGCAAAACATTCTGAGT | -1.21
TTTCATCTTGACAAAGTGCTGG | 0.237

Each sequence was assayed against SIAE in the same assay as above. Conditions: shRNA.

Sequence | sensor-assay potency score (higher = more potent)
TATCTGTAACACAGTCATCTGC | -0.344
TAGACAACTCCCTTGTAGCATT | -0.9
TTATTTTCTCCAAAGTCTGTTG | -0.694
